Rows were chosen to be rich in hits. Some 21% of all compounds tested hit in one or more screens of this group.
Cycloheximide cs – Cycloheximide Counterscreen for Small Molecule Inhibitors of Shiga Toxin; cell reporter, cycloheximide protein synthesis inhibition counterscreen; max response, %; 300,000 tested, 12% active; in the data active = max response mostly above about 13%, no sharp cut-off; inactive = mostly below about 14%; also: read at 38.3 µM for the half of the compounds with a filed dose
Pf growth 96h – Primary qHTS for delayed death inhibitors of the malarial parasite plastid, 96 hour incubation | P. falciparum luciferase reporter growth, 96 h | Potency, µM (series often up to 28.7 µM), usual class: inhibitors | 320,000 tested, 6.9% active; active = well fitted inhibition curve with a large enough effect; inconclusive = small, poorly fitted or top-dose-only effect, or another doubt; inactive = no such curve, though single readings can be large or run the other way
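Two parasite generations (96 h, 37 C, 5% CO2) of compound exposure in infected erythrocytes (0.05% parasitemia, 2% hematocrit). Luciferase-reporter P. falciparum; decreased luminescence indicates inhibited growth, aimed at apicoplast-acting delayed death.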
NS1 function inh – qHTS Assay for Inhibitors of Influenza NS1 Protein Function; 270,000 tested, 0.4% active; Potency, µM (titrated, usually from 46.1 µM); also: actives are rising curves; nearly all actives have a fitted effect of over 50% in size
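Growth recovery, yeast-based: influenza A NS1 expressed in S. cerevisiae causes slow growth, and suppressors are detected by OD600. The parent strain without NS1 is used as positive control.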
Shiga toxin inh – A qHTS for Small Molecule Inhibitors of Shiga Toxin; Vero cells, Shiga toxin protein synthesis inhibition reporter; inhibition, % at 38.7 µM; 290,000 tested, 9.2% active; in the data active = inhibition mostly above about 28%, no sharp cut-off; inactive = mostly below about 43%
SARS PLP yeast – qHTS of Yeast-based Assay for SARS-CoV PLP | S. cerevisiae expressing SARS-CoV PLpro, growth rescue | Potency, µM (titrated, usually from 32.9 µM), actives largely listed as activators | 330,000 tested, 0.19% active | AID 485353, 2010; also: nearly all actives have a fitted effect of over 55% in size
Pf growth 48h – Primary qHTS for delayed death inhibitors of the malarial parasite plastid, 48 hour incubation. P. falciparum luciferase growth in erythrocytes, 48 h. Potency, µM (titrated, usually from 28.7 µM), usual class: inhibitors. 310,000 tested, 5.9% active; active = well fitted inhibition curve with a large enough effect; inconclusive = small, poorly fitted or top-dose-only effect, or another doubt; inactive = no such curve, though single readings can be large or run the other way
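In quantitative HTS format, infected erythrocytes bearing luciferase-reporter parasites were treated for a single generation at 37 C. Luminescence after adding detection reagent served as the growth measure.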
Numbers stand for hits; [ ] = another dose, or the depositor's remark. Unless noted, calls follow the shape of the full dose curve.

How did Cc1ccc(C2=NN(CC(=O)NCCC(C)C)C(=O)CC2)cc1 do in these assays?
Cycloheximide cs: inactive; Pf growth 96h: inactive; NS1 function inh: inactive; Shiga toxin inh: inactive; SARS PLP yeast: inactive; Pf growth 48h: inactive

How did CC(=O)Nc1ccc(OCC(O)Cn2nc(C)c(Br)c2C)cc1 (stereo unspecified) do in these assays?
Cycloheximide cs: inactive; Pf growth 96h: inconclusive; NS1 function inh: inactive; Shiga toxin inh: inactive; SARS PLP yeast: inactive; Pf growth 48h: inconclusive

Results for NC(=O)C1CCN(C(=O)CSc2ccsc2[N+](=O)[O-])CC1 ?
Cycloheximide cs: inactive; Pf growth 96h: inactive; Shiga toxin inh: inactive; SARS PLP yeast: inactive; Pf growth 48h: inactive[5.75 µM]

How did CC(C)CC(=O)Nc1nnc(S(=O)(=O)N2c3ccccc3CC2C)s1 (stereo unspecified) do in these assays?
Cycloheximide cs: inactive; Pf growth 96h: 9.28µM; NS1 function inh: inactive; Shiga toxin inh: inactive; SARS PLP yeast: inactive; Pf growth 48h: inactive

Results for CN(C)CCNc1oc(COc2ccc(-c3ccccc3)cc2)nc1C#N ?
Cycloheximide cs: inactive; NS1 function inh: inactive; Shiga toxin inh: inactive; SARS PLP yeast: inactive; Pf growth 48h: inconclusive

Results for Cc1[nH]n(-c2ccccc2)c(=O)c1/C=N/NC(=O)COc1ccccc1[N+](=O)[O-] ?
Cycloheximide cs: inactive; Pf growth 96h: inconclusive; NS1 function inh: inactive; Shiga toxin inh: inactive; SARS PLP yeast: 14µM; Pf growth 48h: inconclusive

Results for COc1ccc(CC(=O)OCC(=O)Nc2cc(Cl)ccc2C)cc1 ?
SARS PLP yeast: inactive

Results for COc1ccc(CSCC(=O)Nc2ccc(S(=O)(=O)N3CCCCCC3)cc2)cc1 ?
Cycloheximide cs: inactive; Pf growth 96h: inconclusive; NS1 function inh: inactive; Shiga toxin inh: inactive; SARS PLP yeast: inactive; Pf growth 48h: inconclusive

Results for O=C(N/N=C/C=C/c1ccco1)c1cnccn1 ?
Cycloheximide cs: inactive; Pf growth 96h: inconclusive; NS1 function inh: inactive; Shiga toxin inh: inactive; SARS PLP yeast: inactive; Pf growth 48h: inconclusive

Results for O=C(NCCS(=O)(=O)N1CCN(c2ccccc2F)CC1)c1cccc(Br)c1 ?
Cycloheximide cs: inactive; Pf growth 96h: inactive; NS1 function inh: inactive; Shiga toxin inh: inactive; SARS PLP yeast: inactive; Pf growth 48h: inactive

Results for CC1CCCCC1NC(=O)CNC(=O)c1ccco1 (stereo unspecified) ?
Pf growth 96h: inactive; Pf growth 48h: inactive

Results for O=C(NC(=S)N1CCN(c2ccc(F)cc2)CC1)C12CC3CC(CC(C3)C1)C2 ?
Cycloheximide cs: inactive; Pf growth 96h: inconclusive; NS1 function inh: inactive; Shiga toxin inh: inactive; SARS PLP yeast: inactive; Pf growth 48h: inconclusive

What do the screens show for `Cc1ccc2c(c1)N=C(c1ccccc1)CC(C(Cl)Cl)=N2`?
Cycloheximide cs: 37; Pf growth 96h: inactive; NS1 function inh: inactive; Shiga toxin inh: 84; SARS PLP yeast: inactive; Pf growth 48h: inactive

What do the screens show for `O=C(O)/C=C/C(=O)N1CCN(c2cccc(Cl)c2)CC1`?
Cycloheximide cs: inactive; Pf growth 96h: inactive; NS1 function inh: inactive; Shiga toxin inh: inactive; SARS PLP yeast: inactive; Pf growth 48h: inactive

Results for O=C(Nc1nc(-c2ccccc2)cs1)C1c2ccccc2Oc2ccccc21 ?
Cycloheximide cs: inactive; Pf growth 96h: 10.4µM; NS1 function inh: inactive; Shiga toxin inh: inactive; SARS PLP yeast: inactive; Pf growth 48h: 11.7µM

Results for O=C(COc1ccc(F)cc1)NCC1CCCO1 (stereo unspecified) ?
Cycloheximide cs: inactive; Pf growth 96h: 1.7µM; NS1 function inh: inactive; Shiga toxin inh: inactive; SARS PLP yeast: inactive; Pf growth 48h: inactive

Results for Cc1cc(C(=O)CN2C(=O)C(=O)N(CC(C)C)C2=O)c(C)n1-c1ccccc1F ?
Cycloheximide cs: 16.9; Pf growth 96h: inactive; NS1 function inh: inactive; Shiga toxin inh: inactive; SARS PLP yeast: inactive; Pf growth 48h: inactive

Results for CC(C)(C)NC(=O)C(=O)NNC(=O)c1cccc(Br)c1 ?
Cycloheximide cs: 17; Pf growth 96h: 2.1µM; Shiga toxin inh: 47; SARS PLP yeast: inactive; Pf growth 48h: inactive

Results for OC[C@@H](O)C(O)[C@H](O)[C@H](O)CO (stereo partly specified) ?
Cycloheximide cs: inactive; Shiga toxin inh: inactive

What do the screens show for `CCOC(=O)C1(Cc2ccccc2)CCN(Cc2cn(CC(=O)OC)c3ccccc23)CC1`?
Cycloheximide cs: inactive; Pf growth 96h: 5.22µM; NS1 function inh: inactive; Shiga toxin inh: inactive; SARS PLP yeast: inactive; Pf growth 48h: inconclusive

Results for CC1CCC(NC(=O)C(=O)Nc2ccc3c(c2)OCO3)CC1 (stereo unspecified) ?
Cycloheximide cs: 57; Pf growth 96h: inconclusive; NS1 function inh: inactive; Shiga toxin inh: 116; SARS PLP yeast: inactive; Pf growth 48h: inactive

What do the screens show for `O=C(/C=C/c1ccco1)NC(=S)Nc1ccccn1`?
Cycloheximide cs: 56; NS1 function inh: inactive; Shiga toxin inh: 109; SARS PLP yeast: inactive; Pf growth 48h: inactive

How did COC(=O)C1=CNC=C(C(=O)OC)C1c1ccccc1Cl do in these assays?
Cycloheximide cs: inactive; Pf growth 96h: inactive; NS1 function inh: inactive; Shiga toxin inh: inactive; SARS PLP yeast: inactive; Pf growth 48h: inactive

What do the screens show for `Cc1ccnc(NC(=O)c2cccc(NC(=O)Cc3ccccc3)c2)c1`?
Cycloheximide cs: 15; Pf growth 96h: inconclusive; NS1 function inh: inactive; Shiga toxin inh: inactive; SARS PLP yeast: inactive; Pf growth 48h: inactive

What do the screens show for `CC(CN1CCOCC1)OC(=O)c1ccccc1Br` (stereo unspecified)?
Cycloheximide cs: 25; NS1 function inh: inactive; Shiga toxin inh: inactive; SARS PLP yeast: inactive; Pf growth 48h: inactive

How did CCCCCCn1c2c(c(=N)c3c1CCC3)CCC2 do in these assays?
Cycloheximide cs: inactive; Pf growth 96h: inactive; NS1 function inh: inactive; Shiga toxin inh: inactive; SARS PLP yeast: inactive; Pf growth 48h: 0.21µM

Screens: PubChem BioAssay, National Center for Advancing Translational Sciences (NCATS)
